The record followed here is PubChem BioAssay (NCI).

This is part of a sample that, as a whole, favours compounds with a hit. Of some 83,000 tested, about 20% had one in any assay.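 The test compound was applied at a single concentration to cells in 96-well plates for 48 hours, and percent growth was recorded.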 A number with no mark means an inactive call. Activity calls are given as the source filed them. How the source made its calls: active means growth percent below 10; inactive means the rest.

The test system of this experiment is LOX IMVI melanoma. Kind of experiment: NCI-60 one-dose screen, 48 h (100 = growth as untreated, 0 = no growth, -100 = all killed). The settings on record: 10 µM unless noted.
For the compound `COc1cc(-c2n[nH]nc2-c2ccccn2)cc(OC)c1OC`, the growth is 98.5%.

`COc1cc(C2=NN(C=O)C(c3cccc(Nc4ccnc5cc(Cl)ccc45)c3)C2)cc(OC)c1OC` (stereo unspecified): the growth was 54.5%. For the compound `Cc1sc2nc(NCc3ccccc3)[nH]c(=O)c2c1C`, the growth is 53%. With `CC(=O)N1N=C(c2ccc(Nc3nc(NCCO)nc(NCCO)n3)cc2)CC1c1ccc(Cl)cc1` (stereo unspecified), the growth is 93.6%.

For `COc1ccc(N2CCN(CC(=O)N3CCN(c4nnc(-c5ccc(Cl)cc5)c(-c5ccc(Cl)cc5)n4)CC3)CC2)cc1`, the growth was 49.6%. For `C1CCC(C(CC2CCCCN2)C2CCCCC2)CC1` (stereo unspecified), the growth is -95.5% (active).

Turning to `Cc1cc2c(cc1C)[n+](Cc1ccc3ccccc3c1)cn2Cc1ccc2ccccc2c1`, the growth is -86.7% (active).

`COc1ccc(Oc2ccccc2NC(=O)CNC(=O)c2cccc3ccccc23)cc1`: the growth was 22.3% [5 µM]. As for `COc1cccc(N2CCN(CC(=O)N3CCN(c4nnc(-c5ccc(Cl)cc5)c(-c5ccc(Cl)cc5)n4)CC3)CC2)c1`, the figure is 65%; as for `CC(=O)N1N=C(c2ccc3c(c2)OCO3)CC1c1c(C)nn(-c2ccccc2)c1N(C)Cc1ccccc1` (stereo unspecified), 86.5%; as for `COc1ccc(C(=O)/C=C/c2cccc(Nc3ccnc4cc(Cl)ccc34)c2)cc1`, 6.49% (active).

For `COc1cc(C2CC(C3C(=O)N(C)C(=O)N(C)C3=O)=NN2c2cc(Cl)cc(Cl)c2)cc(OC)c1OC` (stereo unspecified), the growth is 99%. Regarding `O=C1NC(=O)/C(=C\c2ccco2)S1`, the growth was 91.5%. With `COc1ccc2nc(-c3ccc(Cl)cc3)cc(-c3nnc(SCC(=O)Nc4ccc(C(C)=O)cc4)n3-c3ccccc3)c2c1`, the growth was 105%. With `O=C(CNC(=O)c1cccc2ccccc12)Nc1ccccc1Cc1ccccc1`, the growth is 38.2% [5 µM]. On to `CCCCc1n(Cc2ccc3ccccc3c2)cc[n+]1Cc1ccc2ccccc2c1`, for which the growth was -88.2% (active).

In the case of `COc1cc(C2CC(C3C(=O)N(C)C(=O)N(C)C3=O)=NN2C=O)cc(OC)c1OC` (stereo unspecified), the growth is 97.7%. `Nc1ncnc2c1CN(Cc1ccccc1)CC2`: the growth is 91.4%. As for `CCOC(=O)c1sc(NC(=O)COc2cccc(/C=C3\Cc4ccc(Cl)cc4C3=O)c2)nc1C`, the figure is 97.7%. `COC(=O)[C@H](CCCCNC(=O)OCc1ccccc1)NC(=O)[C@@H](NC(=O)Nc1cc(C(F)(F)F)cc(C(F)(F)F)c1)C(C)C`: the growth was -83.3% [100 µM] (active). As for `CCN(CC)c1ccc(C(=C2C=CC(=[N+](CC)Cc3cccc(S(=O)(=O)O)c3)C=C2)c2ccc(N(CC)Cc3cccc(S(=O)(=O)O)c3)cc2)cc1`, the figure is 35.4%; as for `O=C(CNC(=O)c1cccc2ccccc12)Nc1ccccc1Oc1ccc(O)cc1`, 40.9% [5 µM]. For the compound `COc1cc(C(=O)/C=C/c2cccc(Nc3ccnc4cc(Cl)ccc34)c2)cc(OC)c1OC`, the growth is -85.8% (active). Turning to `CN1C(=O)C(C2=NN(C=O)C(c3ccc(F)cc3)C2)C(=O)N(C)C1=O` (stereo unspecified), the growth was 90.4%. As for `O=CN1N=C(c2ccc(Nc3ccnc4cc(Cl)ccc34)cc2)CC1c1ccc(Cl)cc1` (stereo unspecified), the figure is 32%. Take `COc1cccc(-c2nc3cc(NC(=O)c4ccc(Cl)c(C#N)c4)ccc3o2)c1`: the growth was 21.9%.
